Structures are written as SMILES. Among all 310,000 compounds or so, about 14,000 (4.5%) showed an effect of 50% or more. The effect is printed as a negative number. The full list was thinned out, with strong results kept by preference.
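Further: peak tail current of the secondary pulse compared with the same well before compound.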

The target of the experiment is human ether-à-go-go-related gene (hERG) potassium channel (human, UniProt Q12809). Briefly: primary screen, population patch clamp on CHO cells stably expressing hERG; higher = less effect of the substance.
human ether-à-go-go-related gene (hERG) potassium channel, sequence (Q12809 whole entry, looked up): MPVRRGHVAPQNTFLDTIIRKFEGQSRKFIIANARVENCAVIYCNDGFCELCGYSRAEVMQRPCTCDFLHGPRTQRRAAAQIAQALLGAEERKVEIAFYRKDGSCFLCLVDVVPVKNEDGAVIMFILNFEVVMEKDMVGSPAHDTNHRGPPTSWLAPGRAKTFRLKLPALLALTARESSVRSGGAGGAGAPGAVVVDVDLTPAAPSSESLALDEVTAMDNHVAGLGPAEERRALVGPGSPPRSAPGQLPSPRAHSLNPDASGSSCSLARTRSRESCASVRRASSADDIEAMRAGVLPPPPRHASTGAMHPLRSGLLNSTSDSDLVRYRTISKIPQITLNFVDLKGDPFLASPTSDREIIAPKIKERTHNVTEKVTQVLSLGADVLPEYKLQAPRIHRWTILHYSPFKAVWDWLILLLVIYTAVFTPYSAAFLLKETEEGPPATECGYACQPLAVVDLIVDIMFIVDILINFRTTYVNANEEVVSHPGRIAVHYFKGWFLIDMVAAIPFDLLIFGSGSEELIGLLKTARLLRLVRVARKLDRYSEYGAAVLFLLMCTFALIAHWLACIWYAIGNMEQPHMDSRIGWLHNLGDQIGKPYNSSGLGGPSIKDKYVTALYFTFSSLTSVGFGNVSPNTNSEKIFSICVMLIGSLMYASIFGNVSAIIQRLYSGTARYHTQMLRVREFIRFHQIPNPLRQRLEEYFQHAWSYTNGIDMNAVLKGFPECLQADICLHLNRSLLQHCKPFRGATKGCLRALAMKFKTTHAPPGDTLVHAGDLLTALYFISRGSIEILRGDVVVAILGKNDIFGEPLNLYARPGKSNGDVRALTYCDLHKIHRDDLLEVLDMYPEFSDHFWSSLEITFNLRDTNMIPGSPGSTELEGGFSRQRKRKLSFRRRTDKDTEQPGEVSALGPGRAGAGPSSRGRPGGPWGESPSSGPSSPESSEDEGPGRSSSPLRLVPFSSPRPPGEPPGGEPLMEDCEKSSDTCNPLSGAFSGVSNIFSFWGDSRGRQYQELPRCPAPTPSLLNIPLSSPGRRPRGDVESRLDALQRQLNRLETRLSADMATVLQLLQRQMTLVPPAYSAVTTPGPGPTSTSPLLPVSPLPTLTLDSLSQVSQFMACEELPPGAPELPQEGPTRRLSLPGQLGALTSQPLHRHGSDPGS
`CCN(CC)CCCNC(=O)CSc1c2c(nc3cc(Cl)ccc13)CCCC2`: the “hERG current change (%, negative = inhibition) at 10uM” value is -48.4%.
With `Cc1cc(C)c2nc(N(CCN(C)C)C(=O)c3ccc(S(=O)(=O)N(C)CC4CCCO4)cc3)sc2c1.Cl` (stereo not drawn), the “hERG current change (%, negative = inhibition) at 10uM” value is recorded as -43.6%.
`O=c1c2cc(NC(=S)N3CCCC3)ccc2nc2n1CCCCC2`: the “hERG current change (%, negative = inhibition) at 10uM” value was -28%.
On to `Cl.OCCN(Cc1ccccc1)CC(O)COc1ccc(-c2ccccc2)cc1` (stereo not drawn), for which the “hERG current change (%, negative = inhibition) at 10uM” value is reported as -28.3%.
As to `O=C(O)c1ccccc1CSc1nnnn1-c1ccccc1`, the “hERG current change (%, negative = inhibition) at 10uM” value came to 12.6%.
Turning to `Cc1ccc(-n2c(N)c(C(=O)N3CCN(C)CC3)sc2=S)cc1`, the “hERG current change (%, negative = inhibition) at 10uM” value is -30.4%.
For `CCC(C)n1c(SCC(=O)Nc2ccccc2C(F)(F)F)nc2ccsc2c1=O` (stereo not drawn), the “hERG current change (%, negative = inhibition) at 10uM” value is -14%.
For the molecule `CCOc1ccc(C(=O)NC(C(=O)NCC(c2cccs2)N(C)C)C(C)C)cc1` (stereo not drawn), the “hERG current change (%, negative = inhibition) at 10uM” value stood at -19.8%.
For `CCOc1ccc(-c2c(C(=O)N/N=C/c3sccc3C)nnn2-c2nonc2N)cc1`, the “hERG current change (%, negative = inhibition) at 10uM” value was 19.7%.
`CCOC(=O)NC1(C(F)(F)F)N=C(c2ccccc2)NC1=O` (stereo not drawn): the “hERG current change (%, negative = inhibition) at 10uM” value is 4.77%.
Regarding `COCCN(C(=O)c1ccccc1F)c1nc(-c2ccc(OC)cc2)cs1`, the “hERG current change (%, negative = inhibition) at 10uM” value is 16.7%.
Consider `O=C(Nc1ccc2c(c1)OCO2)c1cccc2c1C(=O)N(Cc1cccnc1)C2`, for which the “hERG current change (%, negative = inhibition) at 10uM” value was -47%.
Under `CN(Cc1ccccc1)S(=O)(=O)c1ccc(Cl)c(C(=O)O)c1` stands 9.33%; under `O=C(NCCc1ccccc1)c1cccnc1`, 7.59%.
`CC(=O)Oc1ccc2ccccc2c1C(NC(=O)Cc1ccccc1)c1ccccc1Cl` (stereo not drawn): the “hERG current change (%, negative = inhibition) at 10uM” value came out at 7.9%.
Under `CC(=O)Nc1ccc(SC[C@H](Cc2ccccc2)N2CC[C@@H](C(C)(C)C)CCC2=O)cc1` stands 5.23%.
As for `O=C1CC[C@@H](CN(Cc2ccccc2)Cc2cn[nH]c2-c2cc3ccccc3o2)N1`, the “hERG current change (%, negative = inhibition) at 10uM” value is -6.77%.
The result for `CCCCc1c(O)nc(SCC(=O)NCCc2ccc(OC)c(OC)c2)[nH]c1=O` reads -0.0252%; that for `CC(C)CNC(=S)N1CCC(NC(=O)c2ccco2)CC1`, -65.7%; that for `CC12CCC(C(=O)Nc3ccccc3)(C/C1=N\O)C2(C)C` (stereo not drawn), 10.9%.
The result for `Cc1oc(-c2ccc(Cl)cc2)nc1CN1CCCC(C(=O)N2CCOCC2)C1` (stereo not drawn) reads -53.8%.
Turning to `COc1ccc2cc(-c3cc(C(=O)OCC(=O)NC4CCS(=O)(=O)C4)c4ccccc4n3)ccc2c1` (stereo not drawn), the “hERG current change (%, negative = inhibition) at 10uM” value was 16.1%.
With `O=C(OC(C(=O)NC1CCCC1)c1ccccc1F)c1ccco1` (stereo not drawn), the “hERG current change (%, negative = inhibition) at 10uM” value is 5.25%.
Consider `OC(CNCc1ccccc1)(c1ccc(F)cc1)c1ccc(F)cc1`, for which the “hERG current change (%, negative = inhibition) at 10uM” value is recorded as -38.1%.
Regarding `COc1ccc(C2=Nn3c(nnc3-c3ccco3)SC2)cc1OC`, the “hERG current change (%, negative = inhibition) at 10uM” value is listed as -54.1%.
Under `O=C(Nc1ccc(Cl)cc1)c1ccc(-n2cccn2)c([N+](=O)[O-])c1` stands 4.78%; under `C=CCn1c(SCC(=O)Nc2ccc(O)cc2)nc2sc(CC)cc2c1=O`, -62.5%.
Consider `O=C(CN1C(=O)C2C3C=CC(C3)C2C1=O)NC1CCCc2ccccc21` (stereo not drawn), for which the “hERG current change (%, negative = inhibition) at 10uM” value is reported as -2.95%.
As to `CCOc1cc(C(=O)Nn2cnnc2)cc(OCC)c1OCC`, the “hERG current change (%, negative = inhibition) at 10uM” value stood at 13.8%.
Take `Cc1ncoc1C(=O)N1CCCC(CCC(=O)NCc2ccccc2F)C1` (stereo not drawn): the “hERG current change (%, negative = inhibition) at 10uM” value was -6.93%.
With `CC(=O)c1sc(NC(=O)CCOc2ccccc2)nc1C`, the “hERG current change (%, negative = inhibition) at 10uM” value is reported as 5.9%.
The result for `CCOC(=O)N1CCC(Nc2c(N3CCN(c4cc(Cl)ccc4C)CC3)c(=O)c2=O)CC1` reads -80.4%; that for `COc1ccccc1CNC(=O)COC(=O)c1ccc(C)s1`, 3.82%; that for `O=C(c1cc(F)ccc1F)C1CCCN(Cc2cccn2-c2ccccn2)C1` (stereo not drawn), -77.9%.
Take `Cc1cccc(N2C(S)=C(C#N)C(=O)NC2c2cccs2)c1` (stereo not drawn): the “hERG current change (%, negative = inhibition) at 10uM” value was 13%.
Turning to `Cc1cccc(N2CCN(c3ccc(C(N)=O)cc3[N+](=O)[O-])CC2)c1C`, the “hERG current change (%, negative = inhibition) at 10uM” value is 21.7%.
Regarding `Cn1c(CNC(=O)c2ccco2)nnc1SCC(=O)Nc1ccc(Br)cc1F`, the “hERG current change (%, negative = inhibition) at 10uM” value was -43.4%.
Turning to `COCCN(C(=O)CSc1nnc(Nc2ccc(C)cc2)s1)c1c(N)n(CC(C)C)c(=O)[nH]c1=O`, the “hERG current change (%, negative = inhibition) at 10uM” value was -7.66%.
The result for `Cc1cc(NC(=O)COc2ccccc2)n(-c2ccccc2)n1` reads -22.7%.
The result for `CCC(C)(C)NC(=O)C(OC(=O)c1ccco1)c1ccccc1F` (stereo not drawn) reads 13.4%.
In the case of `COc1ccc(C(=O)Nc2ccc3nc(N4CCCCC4)cc(C)c3c2)c(OC)c1`, the “hERG current change (%, negative = inhibition) at 10uM” value turned out to be 4.06%.
Consider `CN1CCN(c2ccccc2NC(=O)c2cc3c(s2)-c2ccccc2OC3)CC1`, for which the “hERG current change (%, negative = inhibition) at 10uM” value is recorded as -51.3%.
Turning to `Cc1ccc(Nc2nc(CSc3nnnn3-c3ccccc3)cs2)cc1`, the “hERG current change (%, negative = inhibition) at 10uM” value is 14.7%.
As to `COc1ccc(CC2(CO)CCN(Cc3cnn(-c4ccc(F)cc4)c3)CC2)cc1`, the “hERG current change (%, negative = inhibition) at 10uM” value was -76.4%.
The result for `Cc1cc(C)n(CCCNC(=O)Cn2nnnc2CN2C[C@@H](C)O[C@@H](C)C2)n1` reads 6.72%.

Values taken from article PMC4336329 (PLoS ONE, 2015).
